Measured values reported in PubChem BioAssay (NCATS).
Records with an inconclusive call do not appear. Activity calls are given as the source filed them. The call rests on the fitted dose curve; in most records, active means well fitted curve in the direction sought with a large enough effect; inconclusive means small, poorly fitted or top-dose-only effect, or another doubt; inactive means no such curve, though single readings can be large; an effect the other way counts as inactive or inconclusive. Peptide text beside a SMILES is read from it. * marks the point of attachment. AFC = O=c1cc(C(F)(F)F)c2ccc(N*)cc2o1

Experiments:
[1] = molecular target: Cellular tumor antigen p53 (Homo sapiens) (UniProt P04637); experiment: Primary qHTS for small molecule compounds that upregulate eGFP-tagged delta133p53alpha (in N-terminal) cells. (AID 2060322); settings: NCI-H358 eGFP-delta133p53alpha fluorescence, 24 h; activation: stronger effect = higher value;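 further: cells pre-induced with doxycycline then dosed without doxycycline; series mostly up to about 56 µM; 0% = DMSO vehicle and 100% = reference activator; nearly all actives have a fitted effect of over 75% in size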
Chain of Cellular tumor antigen p53 (Homo sapiens) (P04637 whole entry, looked up): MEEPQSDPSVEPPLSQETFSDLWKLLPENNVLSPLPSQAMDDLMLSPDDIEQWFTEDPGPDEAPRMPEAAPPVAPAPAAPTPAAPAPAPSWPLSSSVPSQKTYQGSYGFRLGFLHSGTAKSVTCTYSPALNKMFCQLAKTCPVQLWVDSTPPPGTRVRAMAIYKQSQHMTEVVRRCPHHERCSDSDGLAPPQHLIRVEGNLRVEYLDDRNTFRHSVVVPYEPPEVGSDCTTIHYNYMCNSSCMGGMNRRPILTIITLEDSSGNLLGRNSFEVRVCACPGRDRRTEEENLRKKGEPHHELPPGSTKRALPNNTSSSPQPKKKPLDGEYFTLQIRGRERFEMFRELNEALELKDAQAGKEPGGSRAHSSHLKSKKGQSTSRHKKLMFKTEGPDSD
Summary of the method: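 NCI-H358 cells pre-induced 24 h with 10 ng/ml doxycycline for eGFP-delta133p53alpha, plated dox-free and exposed 24 h at 37C to titrated compounds. Fixed, Hoechst-stained; gated GFP peak intensity by laser scanning cytometry, normalized to DMSO (0%) and 57.5 uM 5-azacytidine (100%).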

[2] = molecular target: Aldehyde dehydrogenase, mitochondrial (Homo sapiens) (UniProt P05091); experiment: qHTS for Inhibitors of the Aldehyde Dehydrogenase Family (ALDH2) Primary screen (AID 2061308);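 further: plate controls were vehicle for no effect and reference inhibitor for full effect; nearly all actives have a fitted effect of over 55% in size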
[3] = molecular target: Retinaldehyde dehydrogenase 3 (Homo sapiens) (UniProt P47895); experiment: qHTS for Inhibitors of the Aldehyde Dehydrogenase Family (ALDH1A3) Primary screen (AID 2061315);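 further: plate controls were DMSO vehicle for no effect and reference inhibitor for full effect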

Cc1cc2sc(NC(=O)Cc3ccccc3)nc2cc1Cl
inactive: activation [1] -6.25% | Potency [2] | Potency [3]

C=C(C(=O)O)C1CCC2(C)CCC(O)C(=C)C2C1 (stereo unspecified)
inactive: activation [1] 9.82% | Potency [2] | Potency [3]

C[C@@H]1O[C@@H](O[C@H]2[C@H](O[C@H]3CC[C@@]4(C)C(CC[C@]5(C)C4CC=C4C6CC(C)(C)CC[C@]6(C(=O)O[C@@H]6O[C@H](CO[C@@H]7O[C@H](CO)[C@@H](O[C@@H]8O[C@@H](C)[C@H](O)[C@@H](O)[C@H]8O)[C@H](O)[C@H]7O)[C@@H](O)[C@H](O)[C@H]6O)CC[C@]45C)[C@]3(C)CO)OC[C@H](O)[C@@H]2O)[C@H](O)[C@H](O)[C@H]1O (stereo partly specified)
inactive: activation [1] 3.82% | activity change, negative = inhibition [2] 15.8% [at 11.2 µM] | activity change, negative = inhibition [3] 17.4% [at 11.2 µM]

CC(=O)O[C@H](C[C@@H](C)[C@H]1C(=O)[C@H](O)[C@@]2(C)[C@@H]3CCC4C(C)(C)[C@@H](O[C@@H]5OC[C@H](O)[C@H](O)[C@H]5O)CC[C@@]45C[C@@]35CC[C@]12C)[C@@H]1OC1(C)C (stereo partly specified)
inactive: activation [1] 8.04% | Potency [2] | Potency [3]

CC(=O)O[C@H]1C[C@@](O)(C(C)C)[C@@H]2[C@@H](OC(=O)c3ccc(O)cc3)CC(C)=CC[C@@]12C
inactive: activation [1] 21.4% | Potency [2] | Potency [3]

C=C1CC2C3(C)C=CC(=O)OC(C)(C)C3CC(OC(C)=O)C2(C)C2C(=O)OC(C)C(=O)C12C (stereo unspecified)
inactive: activation [1] 15.3% | Potency [2] | Potency [3]

CC(=O)N[C@@H](Cc1c[nH]c2ccccc12)C(=O)N[C@@H](CCC(=O)O)C(=O)N[C@@H](Cc1cnc[nH]1)C(=O)N[C@@H](CC(=O)O)C(=O)Nc1ccc2c(C(F)(F)F)cc(=O)oc2c1 (Ac-WEHD-{AFC})
inactive: activation [1] -4.33% | Potency [2] | Potency [3]
